# PubChem BioAssay
# Where “and” joins values, the source holds several entries; their conditions need not be identical. Identical values can stand only once. Calls of active or inactive are those of the source.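 Rule for the calls, unless noted: active = thallium flux through the channel raised or lowered by more than 3 SD from vehicle-only wells, actives on both sides; inactive = the rest.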
# Experiments:
# [1] = UWB1.289 ovarian carcinoma cell growth inhibition, synergistic combos for chromothripsis tumors, BGB or cisplatin combos (AID 1671456; in the data active = inhibition above about 80%;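 note: cells exposed to compound for four days; 0% = vehicle DMSO and 100% = killing by high DMSO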); details: UWB1.289 ovarian carcinoma cells, stronger effect = higher value
# [2] = LFS_MB_2R medulloblastoma cell growth inhibition, synergistic combos for chromothripsis tumors, cisplatin combos (AID 1671457; in the data active = inhibition above about 80%;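 note: cells exposed to compound for four days before readout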); details: LFS_MB_2R medulloblastoma cells, stronger effect = higher value
# [3] = MDA-MB-436 breast carcinoma cell growth inhibition, synergistic combos for chromothripsis tumors, BGB or cisplatin combos (AID 1671458; call rule not given here;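 note: cells exposed for 96 hours; 0% = vehicle DMSO and 100% = killing by high DMSO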); details: MDA-MB-436 breast carcinoma growth inhibition, drug combinations, stronger effect = higher value
# [4] = UWB1.289_BRCA1 ovarian cancer growth, cell-based, BGB or cisplatin combinations (AID 1671459; in the data active = inhibition above about 80%); details: UWB1.289 BRCA1 ovarian carcinoma, drug combinations, stronger effect = higher value
# [5] = human astrocyte viability loss, single and combined drugs, cytotoxicity control for chromothriptic childhood tumor combination screen, cell-based, BGB or cisplatin IC20 combos (AID 1671460; in the data active = inhibition above about 80%;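 note: cells exposed to compounds for 96 hours before viability readout; 0% = vehicle and 100% = killing control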); details: Human astrocytes, drug combinations, stronger effect = higher value
# [6] = growth inhibition of BT084 medulloblastoma cells, cell-based, ICGC_MB145, cisplatin and BGB IC40 combos (AID 1671461; in the data active = inhibition above about 80%;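 note: cells exposed to drugs for 96 hours; 0% = vehicle DMSO and 100% = high DMSO full killing control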); details: drug combinations, stronger effect = higher value
# [7] = growth inhibition of RCMB18 medulloblastoma cells, cell-based, cisplatin and BGB IC40 combos (AID 1671462; in the data active = inhibition above about 80%;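 note: cells exposed to compound for four days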); details: stronger effect = higher value
# [8] = growth inhibition of CRL1545 osteosarcoma cells, cell-based, cisplatin and BGB IC20 combos (AID 1671464; in the data active = inhibition above about 80%;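 note: cells exposed to compound for 96 hours before readout; 0% = vehicle DMSO and 100% = high DMSO killing control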); details: stronger effect = higher value
# [9] = test system: F380Y; experiment: modulators of BK channel variants, profiling panel, selectivity assay, cell-based, U2OS BacMam, thallium flux, beta subunits (AID 1259406); details: at 30 µM;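 note: initial slope of Thallos dye fluorescence rise after thallium is added; log ratio against the mean of 0.3% DMSO vehicle wells on the same plate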
# [10] = test system: F380Y/beta1; experiment: as above; details: at 30 µM
# [11] = test system: F380Y/beta2Delta; experiment: as above; details: at 30 µM
# [12] = test system: F380Y/beta4; experiment: as above; details: at 30 µM
# [13] = target: Calcium-activated potassium channel subunit alpha-1 (Homo sapiens) + Leucine-rich repeat-containing protein 26 (Homo sapiens) (UniProt Q12791+Q2I0M4); experiment: as above; details: F380Y/Slo1WT/gamma1, at 30 µM
# [14] = test system: R275C; experiment: as above; details: at 30 µM
# [15] = test system: R275C/beta1; experiment: as above; details: at 30 µM
# [16] = test system: R275C/beta2Delta; experiment: as above; details: at 30 µM
# [17] = test system: R275C/beta4; experiment: as above; details: at 30 µM
# [18] = test system: R275C/Slo1WT/beta2; experiment: as above; details: at 30 µM
# [19] = measured here: inhibition with BGB combination, at 0.05 µM
# [20] = measured here: inhibition with cisplatin combination, at 0.05 µM
# [21] = measured here: combination with cisplatin, at 0.5 µM
# [22] = measured here: combination with cisplatin, at 5 µM
# [23] = measured here: BGB combination, at 0.5 µM
# [24] = measured here: BGB combination, at 5 µM
# [25] = measured here: cisplatin combination, at 0.5 µM
# [26] = measured here: cisplatin combination, at 5 µM
# [27] = BGB combination, concentration series, at 5 µM
# [28] = cisplatin combination, concentration series, at 5 µM
# [29] = measured here: combo with BGB IC20, at 0.5 µM
# [30] = measured here: combo with cisplatin IC20, at 0.5 µM
# [31] = cisplatin combination, at 0.5 µM
# [32] = measured here: BGB IC40 combination 0.05 uM, at 0.05 µM
# [33] = measured here: BGB IC40 combination, at 0.05 µM
# [34] = measured here: with BGB IC20 combination, at 0.5 µM
# [35] = measured here: with cisplatin IC20 combination, at 0.5 µM
# Sequence of Calcium-activated potassium channel subunit alpha-1 (Homo sapiens) + Leucine-rich repeat-containing protein 26 (Homo sapiens) (Q2I0M4 whole entry, looked up, one chain of several): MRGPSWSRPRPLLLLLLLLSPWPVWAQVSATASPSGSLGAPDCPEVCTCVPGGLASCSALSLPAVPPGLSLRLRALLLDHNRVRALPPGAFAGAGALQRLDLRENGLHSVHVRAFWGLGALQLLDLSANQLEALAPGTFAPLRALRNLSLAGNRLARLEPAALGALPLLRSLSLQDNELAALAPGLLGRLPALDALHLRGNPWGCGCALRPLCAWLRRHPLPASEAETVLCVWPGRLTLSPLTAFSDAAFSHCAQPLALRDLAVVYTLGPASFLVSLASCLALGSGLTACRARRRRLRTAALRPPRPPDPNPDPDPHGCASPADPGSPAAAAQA
smiles,measurement,setting,value
Nc1nc2c(ncn2CCC(CO)CO)c(=O)[nH]1,inhibition,[1]; at 0.5 µM,-12.6% (inactive) and 3.48% (inactive)
same,inhibition,[1]; [19],-7.99% and -7.52%
same,inhibition,[1]; [20],-19.6% and -12.5%
same,inhibition,[2]; at 0.5 µM,-3.59% (inactive) and -17% (inactive)
same,inhibition,[2]; [21],-6.24% and -17.7%
same,inhibition,[2]; [22],9.1% and -63%
same,inhibition,[3]; at 0.5 µM,-1.2% (inactive) and -23.3% (inactive)
same,inhibition,[3]; [23],8.81% and -18.4%
same,inhibition,[3]; [24],4.8% and -29%
same,inhibition,[3]; [25],-6.71% and -45.8%
same,inhibition,[3]; [26],5.49% and -36%
same,inhibition,[4]; [27],-16.8% and -15.8%
same,inhibition,[4]; at 0.5 µM,-10.2% (inactive) and 1.59% (inactive)
same,inhibition,[4]; [28],4.16% and 10.4%
same,inhibition,[5]; at 0.5 µM,6.25% (inactive) and 7.18% (inactive)
same,inhibition,[5]; [29],34.9% and 5.65%
same,inhibition,[5]; [30],-9.35% and -4.75%
same,inhibition,[6]; at 0.5 µM,8.52% (inactive) and -29.3% (inactive)
same,inhibition,[6]; [31],-11.9% and -14.8%
same,inhibition,"[6]; cisplatin combination, at 5 µM",-3.68% and -10.8%
same,inhibition,[6]; [32],45.4% and 1.15%
same,inhibition,"[6]; single agent, at 5 µM",-12.8% and -18.7%
same,inhibition,[7]; at 0.5 µM,0.33% (inactive) and -16.2% (inactive)
same,inhibition,"[7]; cisplatin combo, at 5 µM",3.43% and -89.1%
same,inhibition,[7]; [33],3.48% and 8.53%
same,inhibition,[7]; [21],-3.27% and -9.97%
same,inhibition,"[7]; single agent, at 5 µM",-16.9% and 37.5%
same,inhibition,[8]; at 0.5 µM,-5.94% (inactive) and 9.73% (inactive)
same,inhibition,[8]; [34],-31% and 11.5%
same,inhibition,[8]; [35],6.57% and 6.77%
same,inhibition,"[8]; single agent, at 0.05 µM",-14.4% and -21.2%
same,inhibition,"[8]; single agent, at 5 µM",-30.6% and 1.59%
same,log fold change Tl+ flux,[9],0.0173 (inactive)
same,log fold change Tl+ flux,[10],-0.0111 (inactive)
same,log fold change Tl+ flux,[11],-0.015 (inactive)
same,log fold change Tl+ flux,[12],-0.0159 (inactive)
same,log fold change Tl+ flux,[13],-0.013 (inactive)
same,log fold change Tl+ flux,[14],0.00432 (inactive)
same,log fold change Tl+ flux,[15],0.00335 (inactive)
same,log fold change Tl+ flux,[16],0.0147 (inactive)
same,log fold change Tl+ flux,[17],-0.0144 (inactive)
same,log fold change Tl+ flux,[18],-0.0115 (inactive)
c1cnc(N2CCN(Cc3ccc4c(c3)OCO4)CC2)nc1,log fold change Tl+ flux,[9],-0.0152 (inactive)
same,log fold change Tl+ flux,[11],-0.0184 (inactive)
same,log fold change Tl+ flux,[13],0.0386 (inactive)
same,log fold change Tl+ flux,[14],-0.0353 (inactive)
same,log fold change Tl+ flux,[15],0.0391 (inactive)
same,log fold change Tl+ flux,[16],-0.006 (inactive)
Cc1ccnc2c1NC(=O)c1cccnc1N2C1CC1,inhibition,[1]; at 0.5 µM,-0.21% (inactive)
same,inhibition,[1]; [19],-23.1%
same,inhibition,[1]; [20],-13.9%
same,inhibition,[2]; at 0.5 µM,-7.48% (inactive)
same,inhibition,[2]; [21],3.86%
same,inhibition,[2]; [22],-37.6%
same,inhibition,[3]; at 0.5 µM,-22.8% (inactive)
same,inhibition,[3]; [23],-19.7%
same,inhibition,[3]; [24],-27%
same,inhibition,[3]; [25],-29.5%
same,inhibition,[3]; [26],-14.1%
same,inhibition,[4]; [27],-12.7%
same,inhibition,[4]; at 0.5 µM,-12.9% (inactive)
same,inhibition,[4]; [28],-3.3%
same,inhibition,[5]; at 0.5 µM,-5.51% (inactive)
same,inhibition,[5]; [29],-5.33%
same,inhibition,[5]; [30],4.46%
same,inhibition,[6]; at 0.5 µM,-28.8% (inactive)
same,inhibition,[6]; [31],-7.59%
same,inhibition,"[6]; cisplatin combination, at 5 µM",-3.69%
same,inhibition,[6]; [32],-12.5%
same,inhibition,"[6]; single agent, at 5 µM",-22.7%
same,inhibition,[7]; at 0.5 µM,-8.82% (inactive)
same,inhibition,"[7]; cisplatin combo, at 5 µM",24.6%
same,inhibition,[7]; [33],-2.75%
same,inhibition,[7]; [21],5.5%
same,inhibition,"[7]; single agent, at 5 µM",-19.9%
same,inhibition,[8]; at 0.5 µM,-10.3% (inactive)
same,inhibition,[8]; [34],-9.73%
same,inhibition,[8]; [35],-13%
same,inhibition,"[8]; single agent, at 0.05 µM",-39.8%
same,inhibition,"[8]; single agent, at 5 µM",1.39%
same,log fold change Tl+ flux,[9],-0.00202 (inactive)
same,log fold change Tl+ flux,[10],0.0188 (inactive)
same,log fold change Tl+ flux,[11],0.0168 (inactive)
same,log fold change Tl+ flux,[12],0.0216 (inactive)
same,log fold change Tl+ flux,[13],-0.00356 (inactive)
same,log fold change Tl+ flux,[14],-0.0605 (inactive)
same,log fold change Tl+ flux,[15],-0.00377 (inactive)
same,log fold change Tl+ flux,[16],0.0164 (inactive)
same,log fold change Tl+ flux,[17],-0.0208 (inactive)
same,log fold change Tl+ flux,[18],-0.00118 (inactive)
